Test [1] can be described thus: rapamycin-like changes in RPL19A-GFP expression – cell-based, S. cerevisiae, multiplex flow cytometry, primary screen (AID 1862; in the data active means percent of DMSO control GFP below about 86%;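 further: lower values mimic rapamycin by blocking the RPL19A rise seen in DMSO cells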). The following applies: S. cerevisiae RPL19A-GFP strain, flow cytometry fluorescence, 3 h; at 10 µM; stronger effect = lower value. (In general: Flow cytometry measures light scatter and fluorescence of single cells or particles in a stream.)
Test [2] can be described thus: TOR pathway RTG branch CIT2 reporter changes – S. cerevisiae, GFP fusion, multiplex flow cytometry, primary screen (AID 1870;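 active means percent response above a set limit, the screen-wide mean plus 3 SD, cut at about 130% in these data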;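 further: barcoded CIT2-GFP strain pooled with four other GFP strains with rapamycin as positive control; median GFP fluorescence per well over plate mean of DMSO wells so 100% = DMSO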). The following applies: S. cerevisiae CIT2-GFP expression, 3 h, at 10 µM, stronger effect = higher value.
Test [3] can be described thus: TOR pathway LAP4-GFP level changes – S. cerevisiae, multiplex flow cytometry, primary screen (AID 1873;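 active means GFP signal, as percent of the solvent control, above the screen mean plus 3 SD, about 149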). The following applies: S. cerevisiae LAP4-GFP expression, 3 h, at 10 µM, stronger effect = higher value.
Test [4] in a line: yeast AGP1-GFP level changes, GLN3 branch – cell-based, multiplex flow cytometry, S. cerevisiae, primary screen (AID 1887;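 active means GFP signal above the screen-wide mean plus 3 SD, that is over about 124.5% of the solvent control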;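 further: AGP1-GFP fusion strain of S. cerevisiae within a five-strain barcoded multiplex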). The following applies: 3 h, at 10 µM, stronger effect = higher value.
Test [5] is described as follows: reduced mouse 2C T cell binding to pMHC/ICAM-1 vesicles – MLPCN validation set, flow cytometry, LFA-1/ICAM-1 modulator project, pilot screen (AID 2523;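 active means response below a set limit, under 55% cells CD8-positive and vesicle-bound, and CD8 cells' 90th-percentile brightness under 279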;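 on vesicle binding response: mean PE anti-B7-1 fluorescence of CD8+ cells relative to row control; 100% = QL9-loaded vesicles with DMSO vehicle in the same plate row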). The following applies: 2C mouse CD8+ T cells, at 7 µM, stronger effect = lower value; double positive events: measured here: CD8+/vesicle+ event percentage.
Test [6] concerns the target Integrin beta-1 (Homo sapiens) + Integrin alpha-4 (Homo sapiens) (UniProt P13612+P05556). The experiment in a line: alpha4beta1 integrin LIBS antibody binding reduction – U937 cells, HUTS-21 mAb, flow cytometry, validation set, VLA-4 allosteric modulator project, pilot screen (AID 2674;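 active means inhibition above 50%, about 3 SD of the validation set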;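 further: antibody binding induced by the VLA-4 ligand LDV present at three times its Kd; 0% = LDV ligand with antibody and no compound and 100% = antibody without LDV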). The following applies: HUTS-21 LIBS mAb binding, at 6.7 µM, stronger effect = higher value, binding induced by LDV ligand.

Test [7] is described as follows: calorie-restriction mimetic ROS inhibitors, yeast – validation compound set, pilot screen (AID 2706;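 active means superoxide response below 65% of plate, a cut near 3 SD across the whole screen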;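 further: yeast exposed to compound for one week at 30 degrees C before staining; 100% = mean of all compound wells on the same plate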). The following applies: S. cerevisiae aging, superoxide DHE fluorescence; at 10 µM, stronger effect = lower value.
The target of test [8] is Beta-adrenergic receptor kinase 1 (Homo sapiens) (UniProt P25098). The experiment in a line: GRK2 binders displacing RNA aptamer, biochemical, validation, human GRK2, bead flow cytometry (AID 488806;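 active means aptamer binding inhibition above 30%, about 3 SD of noise from non-fluorescent compounds; inactive means inhibition at or below 30%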). The following applies: bead-bound GRK2, FAM-aptamer displacement, at 10 µM, stronger effect = higher value.
For test [9], the target named is Beta-2 adrenergic receptor (Homo sapiens) (UniProt P07550). The experiment in a line: agonist-induced loss of surface beta2AR – cell-based, FAP fluorogen, flow cytometry, validation set, pilot screen (AID 504459;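 active means percent response above 42, roughly 3 SD of non-fluorescent test compounds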;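 further: agonist-driven loss of surface beta2AR via internalization measured by FAP dye flow cytometry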). The following applies: Am2.2-beta2AR cells, at 10 µM, stronger effect = higher value.
Test [10] concerns the target AP-2 complex subunit beta (Homo sapiens) (UniProt P63010). The test is described as follows: beta-arrestin/AP2 interaction blockers – biochemical, validation set, GST-AP2 beads, flow cytometry, pilot screen (AID 504541).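 Further: AP2 carries R879A mutation and is captured from E. coli lysate; bead-bound FITC arrestin peptide fluorescence measuring arrestin peptide binding to AP2; 0% = DMSO wells and 100% = excess unlabeled arrestin peptide control.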 The following applies: FITC arrestin peptide, at 10 µM, stronger effect = higher value, AP2 beta2 appendage fragment, R879A mutant.
Test [11] in a line: cytosolic pH regulators acting via V-ATPase – S. cerevisiae, pHLuorin, HTS validation (AID 504600; in the data active means response above about 15%;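 further: plate controls were DMSO for no effect and reference compound for full effect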). The following applies: V-ATPase proton transport, at 10 µM, stronger effect = higher value.
The subject of test [12] is anti-desmoglein-3 scFv antibody binding to human DSG3. The test is described as follows: blockers of pathogenic pemphigus antibody–desmoglein-3 binding – biochemical, validation compound set, bead-based, flow cytometry, pilot screen (AID 588368;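 active means binding below the plate cutoff, the plate median minus 3 SD, with a reading above zero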;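 further: signal is the median channel fluorescence of bead-bound GFP antibody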). The following applies: Protein G beads, DSG3-Fc, scFv-GFP binding, at 10 µM, stronger effect = lower value.
Test [13] is described as follows: Nile Red efflux blockade in pump-expressing yeast – validation compound set, multiplex, phenotypic, pilot screen (AID 588506;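 active means efflux inhibition above 0.42, the validation set average plus 4 SD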;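 further: Nile Red retained in cells so higher fluorescence means more efflux inhibition; 0 = negative control wells and 1 = enniatin B 25 µM full block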). The following applies: S. cerevisiae pump-expressing triplex, Nile Red efflux flow cytometry; at 10 µM; stronger effect = higher value; the pumps come from Candida albicans.
Test [14] deals with ATP-binding cassette sub-family B member 6 (Homo sapiens) (UniProt Q9NP58). The test is described as follows: blockers of ABCB6-driven porphyrin uptake – K562-ABCB6 cells, flow cytometry, validation set, pilot screen (AID 588550;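 active means inhibition above the screen-wide mean plus 3 SD, about 51%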;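 further: 0% = DMSO wells and 100% = benzethonium chloride 70 µM positive control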). The following applies: K562-ABCB6 porphyrin accumulation, 1 h, at 10 µM, stronger effect = higher value.
A short description of test [15]: AML differentiation inducers, ER-HoxA9 marrow cells – cell-based, GFP/MAC1 double positive, flow cytometry, validation set, primary screen (AID 588685;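 active means differentiation response of at least 50%, scaled between solvent and reference control, from cells with both markers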;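 further: compound exposure lasts four days before antibody staining and flow analysis; 0% = DMSO wells and 100% = 5 µM fulvestrant positive control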). The following applies: stronger effect = higher value, normalized: vehicle 0, fulvestrant 100.
The nature of test [16]: TOR pathway GLN3 branch reporter MEP2-GFP changes – S. cerevisiae, multiplex flow cytometry, primary screen (AID 1867;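 active means GFP response, as percent of the DMSO control, above the screen-wide mean plus 3 SD, about 139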;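 further: median GFP channel fluorescence of barcode-gated MEP2-GFP cells measured by flow cytometry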). The following applies: S. cerevisiae MEP2-GFP strain, 3 h, at 10 µM, stronger effect = higher value, 100% means same as DMSO wells.

Data on five molecules can be found in PubChem BioAssay.

Records with an inconclusive call do not appear. Activity calls are given as the source filed them.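 How the source made its calls, unless noted: active means inhibition above 54%, about 3 SD of non-fluorescent compounds; inactive means the rest.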

ATP-binding cassette sub-family B member 6 (Homo sapiens), sequence (Q9NP58 whole entry, looked up): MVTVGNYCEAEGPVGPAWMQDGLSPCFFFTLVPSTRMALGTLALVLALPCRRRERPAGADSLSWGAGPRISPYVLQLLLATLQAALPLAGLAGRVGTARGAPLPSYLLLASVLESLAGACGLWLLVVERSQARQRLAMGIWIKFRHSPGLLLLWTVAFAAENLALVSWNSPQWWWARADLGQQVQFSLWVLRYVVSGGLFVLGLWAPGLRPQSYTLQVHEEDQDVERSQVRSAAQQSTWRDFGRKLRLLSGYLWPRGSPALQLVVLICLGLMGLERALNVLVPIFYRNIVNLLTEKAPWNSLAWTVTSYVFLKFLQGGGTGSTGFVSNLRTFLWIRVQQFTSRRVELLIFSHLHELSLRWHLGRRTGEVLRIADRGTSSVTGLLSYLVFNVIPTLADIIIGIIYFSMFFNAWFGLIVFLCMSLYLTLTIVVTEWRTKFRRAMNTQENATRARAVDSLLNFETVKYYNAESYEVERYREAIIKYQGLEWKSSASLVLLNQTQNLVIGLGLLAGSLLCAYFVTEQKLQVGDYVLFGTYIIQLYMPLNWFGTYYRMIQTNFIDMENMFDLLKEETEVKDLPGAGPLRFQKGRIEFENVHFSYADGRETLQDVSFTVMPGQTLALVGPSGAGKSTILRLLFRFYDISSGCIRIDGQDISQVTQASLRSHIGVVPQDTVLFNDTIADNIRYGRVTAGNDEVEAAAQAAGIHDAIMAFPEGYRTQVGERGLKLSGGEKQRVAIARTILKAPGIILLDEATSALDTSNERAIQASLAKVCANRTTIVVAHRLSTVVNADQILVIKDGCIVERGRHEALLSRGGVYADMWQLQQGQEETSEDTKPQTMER
AP-2 complex subunit beta (Homo sapiens), sequence (P63010 whole entry, looked up, the tested form may be a part, one chain of several): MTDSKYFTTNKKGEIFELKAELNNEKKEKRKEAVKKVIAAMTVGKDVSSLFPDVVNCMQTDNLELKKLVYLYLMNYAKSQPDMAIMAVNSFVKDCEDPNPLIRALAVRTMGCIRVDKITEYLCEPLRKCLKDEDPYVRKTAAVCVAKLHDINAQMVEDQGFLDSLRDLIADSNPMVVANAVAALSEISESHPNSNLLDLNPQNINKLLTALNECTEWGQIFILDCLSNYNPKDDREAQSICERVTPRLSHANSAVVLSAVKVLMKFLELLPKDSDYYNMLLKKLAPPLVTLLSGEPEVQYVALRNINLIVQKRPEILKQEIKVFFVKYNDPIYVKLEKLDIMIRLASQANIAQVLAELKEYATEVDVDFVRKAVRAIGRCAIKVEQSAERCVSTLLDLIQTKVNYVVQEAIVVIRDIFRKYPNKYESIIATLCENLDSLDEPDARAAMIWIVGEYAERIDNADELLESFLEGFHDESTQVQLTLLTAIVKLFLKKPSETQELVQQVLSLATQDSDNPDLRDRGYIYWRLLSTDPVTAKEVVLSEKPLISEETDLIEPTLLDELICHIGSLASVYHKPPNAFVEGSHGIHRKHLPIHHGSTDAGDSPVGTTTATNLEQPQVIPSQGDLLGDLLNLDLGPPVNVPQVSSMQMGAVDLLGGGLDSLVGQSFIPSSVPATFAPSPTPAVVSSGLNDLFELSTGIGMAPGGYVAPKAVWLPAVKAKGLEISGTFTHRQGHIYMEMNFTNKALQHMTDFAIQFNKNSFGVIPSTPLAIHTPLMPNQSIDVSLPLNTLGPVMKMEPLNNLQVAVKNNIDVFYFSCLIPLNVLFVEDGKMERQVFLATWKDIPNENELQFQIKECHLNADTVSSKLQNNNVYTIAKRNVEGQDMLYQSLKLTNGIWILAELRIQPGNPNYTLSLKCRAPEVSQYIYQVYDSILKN
Beta-2 adrenergic receptor (Homo sapiens), sequence (P07550 whole entry, looked up): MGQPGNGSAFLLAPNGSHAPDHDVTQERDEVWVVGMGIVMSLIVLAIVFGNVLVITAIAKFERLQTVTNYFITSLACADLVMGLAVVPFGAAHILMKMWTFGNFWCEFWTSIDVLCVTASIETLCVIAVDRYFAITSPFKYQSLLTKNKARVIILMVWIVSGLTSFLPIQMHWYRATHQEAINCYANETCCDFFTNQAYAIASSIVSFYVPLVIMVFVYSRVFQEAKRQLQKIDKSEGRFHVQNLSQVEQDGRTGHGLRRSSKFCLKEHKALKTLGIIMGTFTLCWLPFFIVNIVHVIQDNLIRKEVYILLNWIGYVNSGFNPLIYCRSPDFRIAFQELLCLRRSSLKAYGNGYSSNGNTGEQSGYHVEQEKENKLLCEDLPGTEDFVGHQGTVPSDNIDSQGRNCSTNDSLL
Beta-adrenergic receptor kinase 1 (Homo sapiens), sequence (P25098 whole entry, looked up): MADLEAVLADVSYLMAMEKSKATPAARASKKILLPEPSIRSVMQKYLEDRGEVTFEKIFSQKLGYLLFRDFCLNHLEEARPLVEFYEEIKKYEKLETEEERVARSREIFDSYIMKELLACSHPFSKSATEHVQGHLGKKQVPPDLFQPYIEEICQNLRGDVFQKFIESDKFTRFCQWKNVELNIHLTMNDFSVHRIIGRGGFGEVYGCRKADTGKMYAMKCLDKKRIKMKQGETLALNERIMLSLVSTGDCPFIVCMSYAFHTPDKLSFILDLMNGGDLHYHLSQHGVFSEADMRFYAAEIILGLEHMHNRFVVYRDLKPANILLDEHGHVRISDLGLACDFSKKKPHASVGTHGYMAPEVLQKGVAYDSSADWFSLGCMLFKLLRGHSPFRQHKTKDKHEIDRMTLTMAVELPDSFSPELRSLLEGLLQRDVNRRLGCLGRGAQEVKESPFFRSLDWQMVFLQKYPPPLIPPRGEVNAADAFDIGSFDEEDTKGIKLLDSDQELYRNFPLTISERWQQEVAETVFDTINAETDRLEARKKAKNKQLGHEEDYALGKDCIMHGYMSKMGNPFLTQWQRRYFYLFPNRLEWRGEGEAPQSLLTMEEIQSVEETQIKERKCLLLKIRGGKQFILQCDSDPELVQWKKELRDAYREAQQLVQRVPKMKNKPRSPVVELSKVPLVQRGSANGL
Integrin beta-1 (Homo sapiens) + Integrin alpha-4 (Homo sapiens), sequence (P05556 whole entry, looked up): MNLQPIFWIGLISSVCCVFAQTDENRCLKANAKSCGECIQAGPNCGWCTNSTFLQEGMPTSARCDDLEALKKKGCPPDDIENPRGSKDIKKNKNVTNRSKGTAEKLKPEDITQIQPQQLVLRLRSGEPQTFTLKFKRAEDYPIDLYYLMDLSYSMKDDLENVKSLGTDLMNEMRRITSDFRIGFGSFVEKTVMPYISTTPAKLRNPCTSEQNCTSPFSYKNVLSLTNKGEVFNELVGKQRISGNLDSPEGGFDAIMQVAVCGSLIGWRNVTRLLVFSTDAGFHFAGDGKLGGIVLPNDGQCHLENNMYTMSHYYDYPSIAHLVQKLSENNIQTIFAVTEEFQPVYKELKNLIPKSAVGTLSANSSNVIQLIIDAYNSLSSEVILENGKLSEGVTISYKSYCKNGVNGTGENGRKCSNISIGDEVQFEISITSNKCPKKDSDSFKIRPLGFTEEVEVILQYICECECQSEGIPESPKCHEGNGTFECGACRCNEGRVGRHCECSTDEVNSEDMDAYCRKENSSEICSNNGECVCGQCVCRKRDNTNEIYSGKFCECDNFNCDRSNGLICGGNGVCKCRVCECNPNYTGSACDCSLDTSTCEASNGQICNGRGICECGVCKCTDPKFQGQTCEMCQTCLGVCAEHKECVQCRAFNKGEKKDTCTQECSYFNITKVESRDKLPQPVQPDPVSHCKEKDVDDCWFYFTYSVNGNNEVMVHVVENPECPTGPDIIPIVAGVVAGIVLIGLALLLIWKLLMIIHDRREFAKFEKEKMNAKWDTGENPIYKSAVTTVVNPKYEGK
Integrin beta-1 (Homo sapiens) + Integrin alpha-4 (Homo sapiens), sequence (P13612 whole entry, looked up): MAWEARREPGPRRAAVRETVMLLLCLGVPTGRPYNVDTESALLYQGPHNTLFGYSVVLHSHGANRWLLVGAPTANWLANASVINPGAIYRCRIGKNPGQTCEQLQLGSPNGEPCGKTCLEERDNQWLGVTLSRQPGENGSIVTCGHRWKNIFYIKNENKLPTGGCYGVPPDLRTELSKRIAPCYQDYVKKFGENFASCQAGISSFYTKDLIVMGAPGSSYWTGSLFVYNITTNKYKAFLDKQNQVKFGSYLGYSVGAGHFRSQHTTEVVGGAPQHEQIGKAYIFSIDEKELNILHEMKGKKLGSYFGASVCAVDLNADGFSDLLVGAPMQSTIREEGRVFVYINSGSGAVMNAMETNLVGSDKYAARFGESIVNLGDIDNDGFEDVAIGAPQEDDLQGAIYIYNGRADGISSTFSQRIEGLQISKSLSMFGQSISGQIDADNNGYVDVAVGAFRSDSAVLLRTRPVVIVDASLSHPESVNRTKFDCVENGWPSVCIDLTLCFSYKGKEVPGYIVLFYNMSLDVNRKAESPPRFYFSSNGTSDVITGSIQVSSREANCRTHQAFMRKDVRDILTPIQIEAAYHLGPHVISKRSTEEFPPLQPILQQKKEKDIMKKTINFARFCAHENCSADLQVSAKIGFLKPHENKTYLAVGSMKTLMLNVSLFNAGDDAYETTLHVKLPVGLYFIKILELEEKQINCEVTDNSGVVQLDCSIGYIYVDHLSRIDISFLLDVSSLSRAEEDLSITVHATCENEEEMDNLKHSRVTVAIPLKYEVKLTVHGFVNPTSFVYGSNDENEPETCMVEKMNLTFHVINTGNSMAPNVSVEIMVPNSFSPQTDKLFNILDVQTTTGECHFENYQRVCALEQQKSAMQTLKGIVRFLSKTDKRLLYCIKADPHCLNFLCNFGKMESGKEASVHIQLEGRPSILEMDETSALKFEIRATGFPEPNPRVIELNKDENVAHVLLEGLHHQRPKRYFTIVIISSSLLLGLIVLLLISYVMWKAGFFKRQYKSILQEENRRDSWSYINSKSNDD

One may read the inhibition as the change of the read-out against control, counted positive when it falls. As to `CC1CNCCN1S(=O)(=O)c1cccc2cnccc12` (stereo not given), in test [1], the percent of DMSO control GFP was 95% (inactive). Moreover, the percent response of DMSO control in [2] was 104% (inactive). For the same molecule, in test [3], the GFP response vs DMSO was 111% (inactive). Further, in test [4], the GFP response, % of DMSO is 91.3% (inactive). Moreover, the double positive events in [5] was 62.9%. The vesicle binding response in [5] was 918% (inactive). Moreover, the inhibition was 17.2% (inactive) in test [6], -9.84% (inactive) in test [10] and 2% (inactive) in [14]. For the same molecule, the superoxide response (% of plate) in test [7] is 91.3% (inactive). Further, the aptamer binding inhibition in test [8] was 3% (inactive). The response in [9] was -6.28% (inactive); in test [11], 1.37% (inactive). In addition, in test [12], the binding (% of control) was 96.3% (inactive). Besides, the efflux inhibition (fraction of control) in [13] was -0.07 (inactive). Also, the differentiation response in test [15] is 14.9% (inactive).

For `Cc1ccccc1NC(=O)C1c2ccccc2Oc2ccccc21`, the percent of DMSO control GFP in test [1] is 96.1% (inactive). Also, the GFP response vs DMSO in test [16] is 120% (inactive); in test [3] it was 77.6% (inactive). In test [2], the percent response of DMSO control is 110% (inactive). Also, the double positive events in test [5] worked out at 65.5%. In addition, the vesicle binding response in [5] is 217% (inactive). The inhibition was 4.52% (inactive) in [6], -0.97% (inactive) in test [10] and 12% (inactive) in [14]. Further, the superoxide response (% of plate) in test [7] is 86.5% (inactive). In addition, in test [8], the aptamer binding inhibition was 2% (inactive). The response was -5.21% (inactive) in test [9] and -0.9% (inactive) in test [11]. Moreover, the binding (% of control) in [12] is 105% (inactive). Moreover, in test [13], the efflux inhibition (fraction of control) is 0.16 (inactive). Also, in [15], the differentiation response was -4.09% (inactive).

Regarding `COc1ccc(C2C3C(C)=NN=C3CC(C)(O)C2C(C)=O)cc1` (stereo not given), the percent of DMSO control GFP in test [1] is 99.5% (inactive). The percent response of DMSO control in [2] is 97.7% (inactive). Moreover, in test [3], the GFP response vs DMSO was 94% (inactive). Further, the GFP response, % of DMSO in test [4] was 96.9% (inactive). Moreover, the double positive events in [5] worked out at 60.7%. In test [5], the vesicle binding response is 265% (inactive). Moreover, the inhibition in [6] is 13.2% (inactive); in test [10], 12.8% (inactive); in test [14], 3% (inactive). Besides, the superoxide response (% of plate) in test [7] is 103% (inactive). The aptamer binding inhibition in test [8] is 6% (inactive). Further, the response in [9] was -1.78% (inactive); in test [11], 2.14% (inactive). Besides, the binding (% of control) in test [12] was 101% (inactive). For the same molecule, the efflux inhibition (fraction of control) in [13] was -0.21 (inactive). Further, in test [15], the differentiation response was -18.4% (inactive).

With `Cc1oc2ccc(OC(=O)c3cccs3)cc2c1C(=O)OC(C)C`, in test [1], the percent of DMSO control GFP was 91.2% (inactive). For the same molecule, in [2], the percent response of DMSO control is 92.5% (inactive). In [3], the GFP response vs DMSO was 115% (inactive). The GFP response, % of DMSO in [4] is 94.9% (inactive). The molecule also returned a double positive events in [5] of 64.6%. In [5], the vesicle binding response is 205% (inactive). The figures for the inhibition in test [6], in [10] and in [14] were -4.52% (inactive), -7.21% (inactive) and 2% (inactive), respectively. Moreover, the superoxide response (% of plate) in test [7] was 96% (inactive). Moreover, the aptamer binding inhibition in test [8] was 1% (inactive). Besides, the values for the response in test [9] and in [11] were -19.3% (inactive) and -4.85% (inactive), respectively. Also, the binding (% of control) in [12] was 105% (inactive). The efflux inhibition (fraction of control) in test [13] was -0.09 (inactive). Moreover, the differentiation response in [15] was -4.99% (inactive).

As to `O=C(OCC1OC2OC3(CCCCC3)OC2C2OC3(CCCCC3)OC12)c1ccccc1` (stereo not given), in [1], the percent of DMSO control GFP was 90.9% (inactive). Further, the GFP response vs DMSO in test [16] is 104% (inactive); in test [3], 76.5% (inactive). For the same molecule, the percent response of DMSO control in [2] was 116% (inactive). This molecule had a double positive events in test [5] of 60.9%. For the same molecule, the vesicle binding response in test [5] was 154% (inactive). Moreover, the inhibition in test [6] was 5.49% (inactive); in test [10], 5.67% (inactive); in test [14], 5% (inactive). The superoxide response (% of plate) in [7] was 102% (inactive). In addition, the aptamer binding inhibition in test [8] was 5% (inactive). Besides, the response in test [9] is 11.7% (inactive); in [11], 1.42% (inactive). Besides, the binding (% of control) in [12] is 128% (inactive). For the same molecule, in test [13], the efflux inhibition (fraction of control) was 0.09 (inactive). In test [15], the differentiation response was -0.82% (inactive).
